# Target: PUM1 PUF domain R4-WGW (Homo sapiens, UniProt Q14671 828-1176, N971W;H972G;Q975W)
# Test: yeast three-hybrid, YBZ-1, SC-Leu-His + 0.5 mM 3-AT, 4 days
# Conditions: tags: N-Gal4 AD-HA kept; label: inside an RPR1-promoter hybrid RNA with tandem MS2 sites; ssRNA
# In short: (§1)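 Sequencing with Illumina followed PCR amplification of the repeat regions from transformants grown four days on SC-Leu (input) or SC-Leu-His + 0.5 mM 3-AT (selection). The transformants were strain YBZ-1 with a LexA–MS2 coat fusion and a HIS3 reporter, carrying Pumilio-1 PUF domain libraries and matching RNA elements. The interaction score is the log change in variant frequency from input to selection, computed in log2 with a pseudocount of 1 for absent variants.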
row,Sequence,binding signal
1,GGCUAGAACUAGUGGAUCCCCCGGCGCCCGGCGGCUCGAGCCCGGGUAAGUGUACAUAGUCUGCAUGCCGCCGGGCGCCAUGCCUGCAGGUCGACUCUAGAAAACAUG,2 log2 enrichment (interaction score)
2,GGCUAGAACUAGUGGAUCCCCCGGCGCCCGGCGGCUCGAGCCCGGGUAAGUGUAAAUAGUCUGCAUGCCGCCGGGCGCCAUGCCUGCAGGUCGACUCUAGAAAACAUG,3.2 log2 enrichment (interaction score)
3,GGCUAGAACUAGUGGAUCCCCCGGCGCCCGGCGGCUCGAGCCCGGGUAAGUGUAUAUAGUCUGCAUGCCGCCGGGCGCCAUGCCUGCAGGUCGACUCUAGAAAACAUG,3.62 log2 enrichment (interaction score)

# Target: PUM1 PUF domain R3-GHG (Homo sapiens, UniProt Q14671 828-1176, C935G;R936H;Q939G)
# Test: as above
# Conditions: tags: N-Gal4 AD-HA kept; label: inside an RPR1-promoter hybrid RNA with tandem MS2 sites; ssRNA
# In short: as §1
row,Sequence,binding signal
1,GGCUAGAACUAGUGGAUCCCCCGGCGCCCGGCGGCUCGAGCCCGGGUAAGUGUAAUUAGUCUGCAUGCCGCCGGGCGCCAUGCCUGCAGGUCGACUCUAGAAAACAUG,1.43 log2 enrichment (interaction score)
2,GGCUAGAACUAGUGGAUCCCCCGGCGCCCGGCGGCUCGAGCCCGGGUAAGUGUAAAUAGUCUGCAUGCCGCCGGGCGCCAUGCCUGCAGGUCGACUCUAGAAAACAUG,3.44 log2 enrichment (interaction score)
3,GGCUAGAACUAGUGGAUCCCCCGGCGCCCGGCGGCUCGAGCCCGGGUAAGUGUAAGUAGUCUGCAUGCCGCCGGGCGCCAUGCCUGCAGGUCGACUCUAGAAAACAUG,1.95 log2 enrichment (interaction score)

# Target: T1, PUM1 PUF domain R6-RWR (Homo sapiens, UniProt Q14671 828-1176, N1043R;Y1044W;Q1047R)
# T1 sequence: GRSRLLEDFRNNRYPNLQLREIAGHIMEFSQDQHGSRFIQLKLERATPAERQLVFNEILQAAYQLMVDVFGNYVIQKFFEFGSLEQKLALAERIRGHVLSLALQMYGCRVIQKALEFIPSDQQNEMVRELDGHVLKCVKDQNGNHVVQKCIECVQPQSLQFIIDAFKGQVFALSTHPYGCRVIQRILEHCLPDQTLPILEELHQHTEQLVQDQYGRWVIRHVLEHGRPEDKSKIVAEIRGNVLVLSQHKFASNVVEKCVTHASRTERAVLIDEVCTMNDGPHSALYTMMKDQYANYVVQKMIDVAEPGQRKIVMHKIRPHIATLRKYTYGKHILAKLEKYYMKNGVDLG
# Test: as above
# Conditions: tags: N-Gal4 AD-HA kept; label: inside an RPR1-promoter hybrid RNA with tandem MS2 sites; ssRNA
# In short: as §1
row,Sequence,binding signal
1,GGCUAGAACUAGUGGAUCCCCCGGCGCCCGGCGGCUCGAGCCCGGGUAAGUGAAAAUAGUCUGCAUGCCGCCGGGCGCCAUGCCUGCAGGUCGACUCUAGAAAACAUG,4.83 log2 enrichment (interaction score)
2,GGCUAGAACUAGUGGAUCCCCCGGCGCCCGGCGGCUCGAGCCCGGGUAAGUGUAAAUAGUCUGCAUGCCGCCGGGCGCCAUGCCUGCAGGUCGACUCUAGAAAACAUG,6.07 log2 enrichment (interaction score)
3,GGCUAGAACUAGUGGAUCCCCCGGCGCCCGGCGGCUCGAGCCCGGGUAAGUGGAAAUAGUCUGCAUGCCGCCGGGCGCCAUGCCUGCAGGUCGACUCUAGAAAACAUG,1.16 log2 enrichment (interaction score)
4,GGCUAGAACUAGUGGAUCCCCCGGCGCCCGGCGGCUCGAGCCCGGGUAAGUGCAAAUAGUCUGCAUGCCGCCGGGCGCCAUGCCUGCAGGUCGACUCUAGAAAACAUG,1.4 log2 enrichment (interaction score)

# — paper PMC8384837, “Expanding the binding specificity for RNA recognition by a PUF domain”
